The structures appear in SMILES notation. The panel holds about 83,000 compounds, 20% with a hit somewhere; the sample as a whole holds those more often.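 Treatment: one concentration, 48 hours, 96-well format. Scoring: percent growth, with anything below 10 considered active.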 Values without a mark were called inactive. Calls of active or inactive are those of the source.

This experiment deals with 786-0 renal. Nature of the experiment: NCI-60 one-dose screen, 48 h (100 = growth as untreated, 0 = no growth, -100 = all killed). The settings on record: 10 µM unless noted.
Consider `CCCc1cc(NC)nc(S(=O)(=O)CC)n1`, for which the growth was 101%. Under `Cc1ccc(Cl)cc1Nc1nc(C(F)(F)F)ccc1C(=O)N/N=C/c1cccnc1` stands 2.05% (active); under `Cc1ccc(/C=C2\CN(C(=O)OC(C)(C)C)C/C(=C\c3ccc(C)cc3)C2=O)cc1`, 56.5%; under `O=C(Nc1cccc([N+](=O)[O-])c1)c1cc2ccccc2cc1O`, 8.07% (active). For `NC(=O)c1c(NC(=O)c2ccccc2)sc2c1CCC(=O)C2`, the growth was 28%. For the compound `COc1cc(N2C(=O)[C@H](O)C2c2ccc(SC)cc2)cc(OC)c1OC` (stereo not given in full), the growth was 11.3%.

Consider `Cn1cc(-c2nc(-c3c[nH]c4ccncc34)cs2)c2ccccc21`, for which the growth is 77.3%. Under `OCCNCCCOc1ccc2ncnc(Nc3ccc(Oc4cccc(C(F)(F)F)c4)c(Cl)c3)c2c1` stands -4.05% (active); under `O=S(=O)(NCCNc1cc(-c2c(-c3cccc(O)c3)nc3sccn23)ccn1)c1ccc(C(F)(F)F)cc1`, 38.6%.

For `CCOC(=O)c1nc(Nc2ccc(NC(=O)Nc3ccc(F)cc3)cc2)c2ccccc2n1`, the growth is 106%. In the case of `CCN1C(=O)N(CC)C2C1NN=c1s/c(=C\c3cccc([N+](=O)[O-])c3)c(=O)n12` (stereo not given), the growth is 25%.

As to `C#Cc1cccc(Nc2ncnc3ccc(-c4cnc(N)nc4)cc23)c1`, the growth was 36.3%. For the compound `CCN(CC)CCSc1nc(-c2ccccc2)c(C#N)c(=O)[nH]1`, the growth was 97.7%.

On to `CN1C(=O)/C(=C/c2cn(-c3ccccc3)nc2-c2ccccc2)SC1=S`, for which the growth is 107%.

Turning to `O=C1Nc2ccccc2/C1=C\c1nc(-c2ccccc2)n2ccccc12`, the growth is 99.4%.

Source of the values: PubChem BioAssay (NCI).
